# Measured values taken from ChEMBL document CHEMBL1961873, “Compounds: GSK PKIS; Assays: Nanosyn kinase panel” (2012).
# Experiments:
# [1] = target: Protein kinase C gamma type (Homo sapiens) (UniProt P05129); settings: at 1 µM;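 also: each value is an averaged percent inhibition of the enzyme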
# [2] = target: T1, Protein kinase C iota type (Homo sapiens) (UniProt P41743); settings: at 0.1 µM
# T1 sequence (whole entry): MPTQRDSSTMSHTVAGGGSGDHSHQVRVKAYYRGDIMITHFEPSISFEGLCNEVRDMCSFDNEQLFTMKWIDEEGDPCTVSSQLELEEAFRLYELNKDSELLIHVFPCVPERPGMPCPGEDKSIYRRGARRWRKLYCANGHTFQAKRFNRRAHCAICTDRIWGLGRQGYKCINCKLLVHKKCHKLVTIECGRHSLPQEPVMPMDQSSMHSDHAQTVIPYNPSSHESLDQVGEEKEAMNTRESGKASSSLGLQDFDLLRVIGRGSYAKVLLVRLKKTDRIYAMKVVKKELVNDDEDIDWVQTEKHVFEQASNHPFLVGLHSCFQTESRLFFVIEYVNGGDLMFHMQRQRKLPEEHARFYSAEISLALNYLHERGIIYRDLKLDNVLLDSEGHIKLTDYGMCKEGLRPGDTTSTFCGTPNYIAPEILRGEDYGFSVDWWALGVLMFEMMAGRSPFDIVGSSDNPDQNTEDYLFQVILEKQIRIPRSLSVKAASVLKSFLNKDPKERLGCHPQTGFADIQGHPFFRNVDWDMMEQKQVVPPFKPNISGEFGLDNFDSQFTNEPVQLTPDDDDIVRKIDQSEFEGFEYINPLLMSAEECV
# [3] = target: T1, Protein kinase C iota type (Homo sapiens); settings: at 1 µM
# [4] = target: Protein kinase C theta type (Homo sapiens) (UniProt Q04759); settings: at 0.1 µM
# Chain of Protein kinase C theta type (Homo sapiens) (Q04759 whole entry, looked up): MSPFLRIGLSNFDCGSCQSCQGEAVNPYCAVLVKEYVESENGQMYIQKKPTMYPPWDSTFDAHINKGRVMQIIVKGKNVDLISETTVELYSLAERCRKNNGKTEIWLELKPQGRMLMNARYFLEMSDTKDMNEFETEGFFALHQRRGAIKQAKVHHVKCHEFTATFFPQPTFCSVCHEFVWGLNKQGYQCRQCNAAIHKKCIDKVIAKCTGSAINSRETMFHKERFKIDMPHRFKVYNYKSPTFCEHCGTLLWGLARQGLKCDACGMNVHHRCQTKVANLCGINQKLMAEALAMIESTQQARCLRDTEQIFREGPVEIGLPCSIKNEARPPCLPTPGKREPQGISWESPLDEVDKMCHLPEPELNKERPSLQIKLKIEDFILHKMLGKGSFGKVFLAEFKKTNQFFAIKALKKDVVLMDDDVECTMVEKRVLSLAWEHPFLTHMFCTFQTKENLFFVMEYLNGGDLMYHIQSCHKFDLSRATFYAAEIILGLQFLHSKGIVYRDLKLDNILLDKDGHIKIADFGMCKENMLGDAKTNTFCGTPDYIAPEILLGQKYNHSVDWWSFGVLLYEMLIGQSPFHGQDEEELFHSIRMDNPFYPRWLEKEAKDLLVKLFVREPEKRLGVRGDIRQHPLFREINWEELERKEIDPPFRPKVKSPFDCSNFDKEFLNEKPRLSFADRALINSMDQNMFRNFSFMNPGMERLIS
# [5] = target: Protein kinase C theta type (Homo sapiens) (UniProt Q04759); settings: at 1 µM
# [6] = target: Protein kinase C beta type (Homo sapiens) (UniProt P05771); settings: at 0.1 µM
# Chain of Protein kinase C beta type (Homo sapiens) (P05771 2-671 limits assumed): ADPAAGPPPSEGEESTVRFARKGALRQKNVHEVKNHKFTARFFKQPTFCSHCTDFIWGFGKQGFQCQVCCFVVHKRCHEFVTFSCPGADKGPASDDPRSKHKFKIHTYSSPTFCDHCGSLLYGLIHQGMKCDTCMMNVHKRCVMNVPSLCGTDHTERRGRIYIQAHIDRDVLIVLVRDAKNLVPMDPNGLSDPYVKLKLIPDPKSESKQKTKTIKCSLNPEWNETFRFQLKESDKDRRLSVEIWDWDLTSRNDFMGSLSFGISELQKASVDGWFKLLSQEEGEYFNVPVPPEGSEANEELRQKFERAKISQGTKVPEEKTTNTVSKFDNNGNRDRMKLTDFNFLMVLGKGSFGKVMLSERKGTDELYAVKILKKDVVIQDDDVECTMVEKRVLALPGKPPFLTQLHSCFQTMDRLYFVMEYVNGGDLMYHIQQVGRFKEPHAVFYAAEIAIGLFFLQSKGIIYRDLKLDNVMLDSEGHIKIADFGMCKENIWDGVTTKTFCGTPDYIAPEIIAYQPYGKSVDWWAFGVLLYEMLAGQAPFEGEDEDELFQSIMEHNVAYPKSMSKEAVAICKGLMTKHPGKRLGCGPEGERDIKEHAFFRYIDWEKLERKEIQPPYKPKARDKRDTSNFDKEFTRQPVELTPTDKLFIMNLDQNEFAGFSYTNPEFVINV
# [7] = target: Protein kinase C beta type (Homo sapiens) (UniProt P05771); settings: at 1 µM
# [8] = target: T2, Serine/threonine-protein kinase D1 (Homo sapiens) (UniProt Q15139); settings: at 0.1 µM
# T2 sequence (whole entry): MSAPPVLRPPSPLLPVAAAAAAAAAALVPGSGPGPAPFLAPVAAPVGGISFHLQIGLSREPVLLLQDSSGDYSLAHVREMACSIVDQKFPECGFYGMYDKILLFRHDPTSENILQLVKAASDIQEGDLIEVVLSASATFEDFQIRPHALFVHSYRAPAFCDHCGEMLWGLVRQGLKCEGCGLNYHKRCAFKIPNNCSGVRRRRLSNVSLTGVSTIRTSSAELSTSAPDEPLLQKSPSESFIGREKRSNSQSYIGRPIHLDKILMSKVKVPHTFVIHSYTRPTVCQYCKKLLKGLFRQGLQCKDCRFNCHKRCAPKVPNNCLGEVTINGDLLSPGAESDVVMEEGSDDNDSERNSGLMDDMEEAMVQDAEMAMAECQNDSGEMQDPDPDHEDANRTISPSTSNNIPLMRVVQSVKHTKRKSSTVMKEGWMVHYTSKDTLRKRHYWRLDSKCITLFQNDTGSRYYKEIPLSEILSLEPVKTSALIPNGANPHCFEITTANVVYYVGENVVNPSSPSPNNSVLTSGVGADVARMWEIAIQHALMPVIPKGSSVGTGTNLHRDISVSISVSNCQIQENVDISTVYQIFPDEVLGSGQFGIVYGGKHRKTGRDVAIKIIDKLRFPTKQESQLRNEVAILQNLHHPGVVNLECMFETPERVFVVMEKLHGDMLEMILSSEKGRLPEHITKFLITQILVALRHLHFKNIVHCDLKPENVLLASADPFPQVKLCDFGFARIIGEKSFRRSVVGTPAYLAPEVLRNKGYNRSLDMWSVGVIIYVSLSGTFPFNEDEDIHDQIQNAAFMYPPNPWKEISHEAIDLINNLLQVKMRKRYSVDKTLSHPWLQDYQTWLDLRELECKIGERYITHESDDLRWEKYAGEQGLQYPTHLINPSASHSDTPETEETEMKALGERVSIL
# [9] = target: T2, Serine/threonine-protein kinase D1 (Homo sapiens); settings: at 1 µM
# [10] = target: T3, Serine/threonine-protein kinase D2 (Homo sapiens) (UniProt Q9BZL6); settings: at 0.1 µM
# T3 sequence (whole entry): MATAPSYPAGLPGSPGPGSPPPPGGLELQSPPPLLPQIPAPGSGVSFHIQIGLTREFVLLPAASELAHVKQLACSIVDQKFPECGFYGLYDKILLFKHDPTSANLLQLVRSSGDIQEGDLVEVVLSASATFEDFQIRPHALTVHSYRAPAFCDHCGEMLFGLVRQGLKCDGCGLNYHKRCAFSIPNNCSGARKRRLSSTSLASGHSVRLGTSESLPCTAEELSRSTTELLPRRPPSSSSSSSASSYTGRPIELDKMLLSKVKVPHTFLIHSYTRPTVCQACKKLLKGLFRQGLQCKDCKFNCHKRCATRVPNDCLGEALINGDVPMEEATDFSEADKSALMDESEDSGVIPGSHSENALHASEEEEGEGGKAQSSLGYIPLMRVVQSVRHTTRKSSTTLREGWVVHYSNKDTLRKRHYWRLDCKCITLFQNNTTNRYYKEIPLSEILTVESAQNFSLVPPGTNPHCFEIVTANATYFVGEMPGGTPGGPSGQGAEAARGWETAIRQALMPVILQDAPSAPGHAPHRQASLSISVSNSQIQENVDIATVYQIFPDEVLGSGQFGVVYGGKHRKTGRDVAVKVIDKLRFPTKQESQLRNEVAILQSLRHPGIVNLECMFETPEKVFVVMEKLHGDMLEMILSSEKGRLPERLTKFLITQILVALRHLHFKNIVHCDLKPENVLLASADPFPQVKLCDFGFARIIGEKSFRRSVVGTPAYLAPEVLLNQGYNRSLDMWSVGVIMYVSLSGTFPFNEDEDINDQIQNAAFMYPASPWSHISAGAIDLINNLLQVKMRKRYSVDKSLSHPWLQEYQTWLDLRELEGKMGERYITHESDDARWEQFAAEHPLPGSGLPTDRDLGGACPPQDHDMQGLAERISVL
# [11] = target: T3, Serine/threonine-protein kinase D2 (Homo sapiens); settings: at 1 µM
# [12] = target: T4, Serine/threonine-protein kinase D3 (Homo sapiens) (UniProt O94806); settings: at 0.1 µM
# T4 sequence (whole entry): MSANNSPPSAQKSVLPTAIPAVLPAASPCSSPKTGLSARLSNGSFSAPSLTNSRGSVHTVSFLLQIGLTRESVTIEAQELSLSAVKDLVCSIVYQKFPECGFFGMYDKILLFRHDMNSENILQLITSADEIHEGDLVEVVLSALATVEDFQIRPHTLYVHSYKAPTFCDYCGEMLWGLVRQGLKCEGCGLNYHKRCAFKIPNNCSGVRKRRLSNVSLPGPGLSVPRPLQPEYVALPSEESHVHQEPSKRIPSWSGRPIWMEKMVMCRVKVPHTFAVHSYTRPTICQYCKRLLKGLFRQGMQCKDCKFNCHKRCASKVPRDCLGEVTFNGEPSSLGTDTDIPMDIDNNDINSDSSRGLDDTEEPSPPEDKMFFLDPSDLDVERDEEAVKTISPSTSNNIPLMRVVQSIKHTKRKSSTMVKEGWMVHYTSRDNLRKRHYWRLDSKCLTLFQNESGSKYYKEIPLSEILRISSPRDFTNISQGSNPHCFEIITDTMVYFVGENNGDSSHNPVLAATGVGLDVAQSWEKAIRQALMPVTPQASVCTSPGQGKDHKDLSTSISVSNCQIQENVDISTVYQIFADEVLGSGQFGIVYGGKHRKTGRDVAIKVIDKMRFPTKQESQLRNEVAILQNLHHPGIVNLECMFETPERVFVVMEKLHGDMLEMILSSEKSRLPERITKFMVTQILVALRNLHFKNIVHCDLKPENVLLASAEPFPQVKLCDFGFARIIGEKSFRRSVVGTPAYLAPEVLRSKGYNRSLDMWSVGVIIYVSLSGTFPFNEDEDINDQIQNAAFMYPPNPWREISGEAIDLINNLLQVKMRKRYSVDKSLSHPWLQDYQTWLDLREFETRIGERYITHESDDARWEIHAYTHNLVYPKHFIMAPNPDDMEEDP
# [13] = target: T4, Serine/threonine-protein kinase D3 (Homo sapiens); settings: at 1 µM
# [14] = target: T5, cGMP-dependent protein kinase 1 (Homo sapiens) (UniProt Q13976); settings: at 0.1 µM
# T5 sequence (whole entry): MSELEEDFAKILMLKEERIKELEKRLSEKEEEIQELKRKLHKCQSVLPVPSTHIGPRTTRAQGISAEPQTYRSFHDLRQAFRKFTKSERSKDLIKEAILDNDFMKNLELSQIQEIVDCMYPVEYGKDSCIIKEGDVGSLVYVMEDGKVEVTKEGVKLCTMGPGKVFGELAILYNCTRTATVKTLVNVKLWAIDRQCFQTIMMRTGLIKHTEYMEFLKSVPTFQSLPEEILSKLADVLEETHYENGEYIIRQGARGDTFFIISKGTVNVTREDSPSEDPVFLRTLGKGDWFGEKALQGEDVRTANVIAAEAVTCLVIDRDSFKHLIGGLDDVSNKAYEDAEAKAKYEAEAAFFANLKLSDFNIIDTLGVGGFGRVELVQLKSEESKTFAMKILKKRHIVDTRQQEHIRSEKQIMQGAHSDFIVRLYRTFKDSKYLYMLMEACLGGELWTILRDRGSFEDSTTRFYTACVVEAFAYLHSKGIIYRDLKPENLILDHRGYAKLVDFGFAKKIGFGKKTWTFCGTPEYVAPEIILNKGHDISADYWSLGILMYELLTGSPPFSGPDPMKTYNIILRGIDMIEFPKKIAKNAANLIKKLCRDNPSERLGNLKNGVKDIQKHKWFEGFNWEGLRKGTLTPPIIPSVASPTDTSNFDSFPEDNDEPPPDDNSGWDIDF
# [15] = target: T5, cGMP-dependent protein kinase 1 (Homo sapiens); settings: at 1 µM
# [16] = target: T6, cGMP-dependent protein kinase 2 (Homo sapiens) (UniProt Q13237); settings: at 0.1 µM
# T6 sequence (whole entry): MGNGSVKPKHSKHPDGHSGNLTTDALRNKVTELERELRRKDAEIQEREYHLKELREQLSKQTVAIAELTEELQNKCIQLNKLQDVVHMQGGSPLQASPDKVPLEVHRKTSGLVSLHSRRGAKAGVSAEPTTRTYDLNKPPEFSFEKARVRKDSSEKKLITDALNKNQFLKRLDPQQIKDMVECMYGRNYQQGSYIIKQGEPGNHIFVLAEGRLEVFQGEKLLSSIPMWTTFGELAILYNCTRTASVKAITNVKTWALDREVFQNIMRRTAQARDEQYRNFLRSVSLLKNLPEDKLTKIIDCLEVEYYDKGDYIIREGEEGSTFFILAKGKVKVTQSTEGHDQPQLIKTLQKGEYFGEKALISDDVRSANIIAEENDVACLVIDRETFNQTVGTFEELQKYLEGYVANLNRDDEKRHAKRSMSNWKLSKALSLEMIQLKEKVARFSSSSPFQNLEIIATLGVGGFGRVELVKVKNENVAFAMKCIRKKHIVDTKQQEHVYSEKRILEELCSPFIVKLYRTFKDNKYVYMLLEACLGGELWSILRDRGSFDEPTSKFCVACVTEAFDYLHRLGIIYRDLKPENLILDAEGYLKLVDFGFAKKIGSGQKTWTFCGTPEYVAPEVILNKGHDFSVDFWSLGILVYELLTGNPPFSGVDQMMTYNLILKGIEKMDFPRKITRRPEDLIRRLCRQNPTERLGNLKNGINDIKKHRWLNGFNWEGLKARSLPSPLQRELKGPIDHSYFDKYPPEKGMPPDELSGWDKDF
# [17] = target: T6, cGMP-dependent protein kinase 2 (Homo sapiens); settings: at 1 µM
# [18] = target: T7, cAMP-dependent protein kinase catalytic subunit PRKX (Homo sapiens) (UniProt P51817); settings: at 0.1 µM
# T7 sequence (whole entry): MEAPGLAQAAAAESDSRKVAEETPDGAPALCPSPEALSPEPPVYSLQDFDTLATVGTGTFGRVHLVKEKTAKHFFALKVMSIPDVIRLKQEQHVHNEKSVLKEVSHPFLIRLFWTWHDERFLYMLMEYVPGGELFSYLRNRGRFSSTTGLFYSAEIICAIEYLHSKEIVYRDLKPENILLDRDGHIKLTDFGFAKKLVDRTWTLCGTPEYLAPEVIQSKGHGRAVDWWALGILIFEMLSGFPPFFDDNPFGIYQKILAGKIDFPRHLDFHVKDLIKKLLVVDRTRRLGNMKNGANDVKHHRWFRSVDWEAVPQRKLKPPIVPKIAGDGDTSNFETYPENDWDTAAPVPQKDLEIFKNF
# [19] = target: T7, cAMP-dependent protein kinase catalytic subunit PRKX (Homo sapiens); settings: at 1 µM
# [20] = target: Rho-associated protein kinase 1 (Homo sapiens) (UniProt Q13464); settings: at 0.1 µM;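 also: values are mean percent inhibition of ROCK1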
# Chain of Rho-associated protein kinase 1 (Homo sapiens) (Q13464 2-1354 limits assumed): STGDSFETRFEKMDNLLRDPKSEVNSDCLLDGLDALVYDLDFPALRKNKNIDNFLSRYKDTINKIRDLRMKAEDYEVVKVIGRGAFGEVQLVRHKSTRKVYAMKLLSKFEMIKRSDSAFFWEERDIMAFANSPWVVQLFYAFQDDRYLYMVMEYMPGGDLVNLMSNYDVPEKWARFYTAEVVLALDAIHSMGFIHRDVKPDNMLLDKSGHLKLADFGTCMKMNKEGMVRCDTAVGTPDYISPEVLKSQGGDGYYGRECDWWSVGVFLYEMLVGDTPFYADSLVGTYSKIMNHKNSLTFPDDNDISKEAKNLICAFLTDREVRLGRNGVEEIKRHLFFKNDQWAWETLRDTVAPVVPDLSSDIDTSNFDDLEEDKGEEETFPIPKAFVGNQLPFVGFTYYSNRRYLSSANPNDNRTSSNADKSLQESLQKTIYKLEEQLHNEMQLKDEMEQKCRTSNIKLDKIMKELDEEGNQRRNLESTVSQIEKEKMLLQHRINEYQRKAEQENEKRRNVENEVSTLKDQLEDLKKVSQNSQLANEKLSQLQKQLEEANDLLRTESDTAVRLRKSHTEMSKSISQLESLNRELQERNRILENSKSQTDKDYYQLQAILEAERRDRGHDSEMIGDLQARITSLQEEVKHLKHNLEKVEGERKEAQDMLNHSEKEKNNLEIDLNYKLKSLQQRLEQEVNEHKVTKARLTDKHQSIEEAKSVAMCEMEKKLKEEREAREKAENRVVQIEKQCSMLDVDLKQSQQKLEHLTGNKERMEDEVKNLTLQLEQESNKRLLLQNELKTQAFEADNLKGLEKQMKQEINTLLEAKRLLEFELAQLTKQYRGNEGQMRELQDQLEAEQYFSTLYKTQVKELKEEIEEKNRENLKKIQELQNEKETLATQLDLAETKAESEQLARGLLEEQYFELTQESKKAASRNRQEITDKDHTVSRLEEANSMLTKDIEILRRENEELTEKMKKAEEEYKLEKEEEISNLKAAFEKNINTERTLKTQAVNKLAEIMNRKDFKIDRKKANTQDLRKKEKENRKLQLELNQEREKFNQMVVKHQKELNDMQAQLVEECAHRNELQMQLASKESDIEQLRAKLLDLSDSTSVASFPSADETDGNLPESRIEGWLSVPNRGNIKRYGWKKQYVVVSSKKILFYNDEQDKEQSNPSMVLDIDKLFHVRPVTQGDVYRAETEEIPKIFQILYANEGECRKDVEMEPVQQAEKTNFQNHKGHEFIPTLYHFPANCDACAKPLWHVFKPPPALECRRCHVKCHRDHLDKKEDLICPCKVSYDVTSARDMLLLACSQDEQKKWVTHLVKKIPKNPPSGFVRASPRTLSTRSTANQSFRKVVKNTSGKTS
SMILES,inhibition [1] [%],inhibition [2] [%],inhibition [3] [%],inhibition [4] [%],inhibition [5] [%],inhibition [6] [%],inhibition [7] [%],inhibition [8] [%],inhibition [9] [%],inhibition [10] [%],inhibition [11] [%],inhibition [12] [%],inhibition [13] [%],inhibition [14] [%],inhibition [15] [%],inhibition [16] [%],inhibition [17] [%],inhibition [18] [%],inhibition [19] [%],inhibition [20] [%]
CN(C)C(=O)O[C@@H]1CN[C@@H](C#Cc2cc3ncnc(Nc4ccc(OCc5cccc(F)c5)c(Cl)c4)c3s2)C1,-0.54,-1.15,0,-0.8,-1.63,0.88,0.87,0.32,3.71,0.79,5.06,1.06,4.35,-0.86,1.64,0.46,2.7,-0.77,-1.92,-0.58
O=S(=O)(CCOCc1ccc(-c2ccc3ncnc(Nc4ccc(OCc5cccc(F)c5)c(Cl)c4)c3c2)o1)c1ccccc1,1.98,0.8,0.31,0.62,0.48,0.96,1.53,1.15,2.02,1.72,2.14,1.07,1.96,1.36,2.37,1.18,2.63,1.21,1.09,1.34
CCn1c(-c2nonc2N)nc2c(C#CC(C)(C)O)nc(OCCNC)cc21,8.19,0.89,1.21,15.7,61.1,1.53,10.8,4.31,12.9,4.9,7.32,4.82,9.81,9.59,44.8,39.3,70.9,21.5,65.9,3.08
